# Assay results taken from the supplement of paper PMC9177965.
# “And” between values parts separate entries of the source, which are not always exact repeats. Equal values may be shown once.
# Tested on: HT29 sg-Ctrl (RNF43 wildtype)
# Experiment: cell viability activity relative to DMSO (negative = inhibition); higher = more viable cells (less growth inhibition)
# Conditions: 5 µM; 96 h
# Protocol: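 Broad Repurposing Library primary screen at a single dose of 5 uM. HT29 sg-Ctrl and HT29 RNF43 G659fs CRISPR-edited isogenic cells were seeded at 2500 cells/well in 384-well plates in duplicate and treated for 96 h. Viability was read by CellTiter-Glo and reported as % activity relative to DMSO, with MG132 as the positive control (negative = growth inhibition).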
row,Structure (SMILES),cell viability activity
1,CCN(CC)CCO[C@H]1CC[C@@]2(C)C(=CC[C@@H]3[C@@H]2CC[C@]2(C)C(=O)CC[C@@H]32)C1,-52.8%
2,COC(=O)NC(=S)Nc1ccccc1NC(=S)NC(=O)OC,-38.9%
3,N#Cc1cn([C@@H]2O[C@H](CO)[C@@H](O)[C@H]2O)c2ncnc(N)c12,-89.9%
4,CC(C)[C@]12O[C@H]1[C@@H]1O[C@]13[C@]1(O[C@H]1C[C@H]1C4=C(CC[C@@]13C)C(=O)OC4)[C@@H]2O,-87.8% and -92.2%
5,CC[C@H]1CN2CCc3cc(OC)c(OC)cc3[C@@H]2C[C@@H]1C[C@H]1NCCc2cc(OC)c(OC)cc21,-92.7% and -98.3%
6,CN(C)C(=S)SSC(=S)N(C)C,-69%
7,O=[N+]([O-])C=Cc1ccc2c(c1)OCO2,-21%
8,C=C(C)[C@H]1Cc2c(ccc3c2O[C@@H]2COc4cc(OC)c(OC)cc4[C@@H]2C3=O)O1,-75.8%
9,O=Cc1cn(Cc2ccc(Cl)cc2)c2ccccc12,-88.6%
10,CC[C@@H](C(=O)[C@@H](C)[C@@H](O)[C@H](C)[C@@H]1O[C@@H]([C@@H](CC)C(=O)O)CC[C@@H]1C)[C@H]1O[C@]2(C=C[C@@H](O)[C@]3(CC[C@@](C)([C@H]4CC[C@](O)(CC)[C@H](C)O4)O3)O2)[C@H](C)C[C@@H]1C,-71.9%
11,C=C1[C@@H](C)[C@H]2[C@H](Cc3ccccc3)NC(=O)[C@]23OC(=O)/C=C/[C@H](O)CCC[C@@H](C)C/C=C/[C@H]3[C@@H]1O,-36.1%
12,CC[C@@]1(O)C(=O)OCc2c1cc1n(c2=O)Cc2cc3ccccc3nc2-1,-91.5%
13,O=C1C=C2C=C[C@@H]3C[C@@]2(O1)[C@H]1CCCCN31,-6.19%
14,C/C1=C/C[C@@H](/C(C)=C/c2csc(C)n2)OC(=O)C[C@H](O)C(C)(C)C(=O)[C@H](C)[C@@H](O)[C@@H](C)CCC1,-42.3%
